16 compounds from PubChem BioAssay (NCI) can be followed below.

Common to all, as to experiment: NCI-60 one-dose screen, 48 h (100 = growth as untreated, 0 = no growth, -100 = all killed)
Conditions in all cases: 10 µM unless noted

Test [1] deals with T-47D breast.
The subject of test [2] is BT-549 breast.
Test [3] relates to MDA-MB-435 melanoma.
The test system of test [4] is SW-620 colon.
Test [5] relates to MCF7 breast.
The subject of test [6] is HCT-116 colon.
The test system of test [7] is HCC-2998 colon.
The test system of test [8] is KM12 colon.

Compounds without any hit were thinned out: in the full panel of roughly 83,000, 20% have a hit.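 In brief: 96-well plates, 48 h treatment, single concentration, percent growth endpoint.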 Unmarked numbers belong to inactive results. The source made the active and inactive calls. How the source made its calls: active means growth percent below 10; inactive means the rest.

Turning to `CCOC(=O)C1=C(N)Oc2c(sc3c(F)cccc23)C1c1ccc(O)cc1` (stereo not drawn), the growth in test [1] was 26.5%; in test [2] it was 23.3%; in test [3] it was 5.63% (active); in test [4], 31.1%; in test [5], 14.9%; in test [6] it was 26%. Moreover, the growth in test [7] is 38%; in test [8] it was 24%.

With `Nc1[nH]n2cc(-c3ccccc3)nc2c1N=Nc1ccc(S(N)(=O)=O)cc1`, the growth in test [1] was 42.8%; in test [2], 59.5%; in test [3], 28.9%; in test [4], 26.1%; in test [5], 45.5%; in test [6], 22.6%. Besides, the growth in test [7] is 45.5%; in test [8], 33.3%.

Turning to `C=C1C(=O)O[C@H]2[C@H]1CC/C(COC(=O)NCc1ccc(Cn3c(=O)sn(CCCCC)c3=O)cc1)=C\CC[C@@]1(C)O[C@@H]21`, the growth in test [1] is 0.543% (active); in test [2] it was 42.5%; in test [3], 25.7%; in test [4], -61.1% (active); in test [5], 6.29% (active); in test [6] it was -12.3% (active). In addition, the growth in test [7] is 94.6%; in test [8], 95.9%.

For the compound `COc1c(C(=O)Nc2ccc(C)c(Br)c2)ccc2ccccc12`, the growth is 88.9% in test [1]; 101% in test [2]; 31.7% in test [3]; 81.1% in test [4]; 96% in test [5]; 96.5% in test [6]. In addition, the figures for the growth in test [7] and in test [8] were 99.9% and 81.2%, respectively.

Take `CC(C)=CCCC(C)c1ccc(C)c2c1OCN(CCCCCO)C2` (stereo not drawn): the growth in test [1] was 88.1%; in test [2], 72.1%; in test [3] it was 97.1%; in test [4], 94.9%; in test [5], 88.7%; in test [6], 68.6%. Also, the growth in test [7] was 73.5%; in test [8], 104%.

Regarding `CCCOC(=O)Nc1nc2ccc(SCC(C)C)cc2s1`, the growth in test [1] was 37.8%; in test [2], 52.3%; in test [3], -7.7% (active); in test [4], 33.8%; in test [5], 19.7%; in test [6], 34.6%. Moreover, the growth in test [7] is 77.1%; in test [8] it was 38.8%.

As to `Cc1ccc(CNc2ccc3nc(CCC4CCCCC4)[nH]c3c2)cc1`, the growth in test [1] is 3.58% (active); in test [2], 88%; in test [3], 55.6%; in test [4], 32.3%; in test [5], 22.1%; in test [6], 16.3%. The values for the growth in test [7] and in test [8] were -25.2% (active) and 39.3%, respectively.

In the case of `COc1ccc(C2=C(Nc3ccc(C(=O)Nc4ccccc4)cc3)C(=O)N(C)C2=O)cc1`, the growth in test [1] is 68.8%; in test [2] it was 115%; in test [3] it was 106%; in test [4], 106%; in test [5] it was 102%; in test [6], 107%. The growth in test [7] is 98.5%; in test [8], 91.6%.

Consider `Cc1ccc(C2=Nc3c(N)ncnc3NC(c3cccc(Nc4ccnc5cc(C(F)(F)F)ccc45)c3)C2)cc1` (stereo not drawn), for which the growth in test [1] is 38.4%; in test [2] it was 53.6%; in test [3] it was -55.4% (active); in test [4], 12.3%; in test [5], 8.09% (active); in test [6], 12.6%. Moreover, the growth in test [7] was 31%; in test [8], 15.9%.

As to `CCOC(=O)NC(C)C`, the growth in test [1] is 100%; in test [2], 116%; in test [3] it was 111%; in test [4], 111%; in test [5], 106%; in test [6], 98.4%. Moreover, the figures for the growth in test [7] and in test [8] were 103% and 112%, respectively.

With `Cc1ccc(C[P+](c2ccccc2)(c2ccccc2)c2ccccc2)cc1`, the growth is 1.57% (active) in test [1]; 0.272% (active) in test [2]; 4.92% (active) in test [3]; 10.9% in test [4]; 10.9% in test [5]; 2.21% (active) in test [6]. The growth in test [7] is -26.4% (active); in test [8] it was -12.9% (active).

With `CN(C)CC1CCC(CN(C)C)C1=O` (stereo not drawn), the growth in test [1] was 106%; in test [2], 110%; in test [3] it was 121%; in test [4] it was 86.9%; in test [5], 93.7%; in test [6], 93.9%. Besides, the growth in test [7] was 114%; in test [8], 115%.

For `Nc1ncc(-c2ccc3ncnc(Nc4cccc(Cl)c4)c3c2)cn1`, the growth is -20.1% (active) in test [1]; 46.5% in test [2]; 55.6% in test [3]; 91.4% in test [4]; 24.2% in test [5]; 66.4% in test [6]. Further, the growth in test [7] is 60.5%; in test [8], 67.5%.

For the compound `CN(C)S(=O)(=O)c1cccc(C(=O)Nc2nc(-c3ccc(F)c(F)c3)cs2)c1`, the growth in test [1] was 19.7%; in test [2], 52.5%; in test [3] it was 83.3%; in test [4], 93.9%; in test [5], 48.4%; in test [6], 57.6%. In addition, the growth in test [7] is 88.1%; in test [8], 97.4%.

For `O=C1c2ccc3c4c5ccc(c24)C(=O)N1CCCOCCCCOCCCNCc1ccc(cc1)CNCCCOCCCCOCCCN(C3=O)C5=O`, the growth in test [1] was -48.7% (active); in test [2], 68.7%; in test [3] it was -95.4% (active); in test [4] it was -37.8% (active); in test [5], -58.3% (active); in test [6], -62.9% (active). Also, the growth in test [7] was -75% (active); in test [8] it was -30.4% (active).

For the compound `COCCOc1cc2ncnc(N3CCN(c4ncc(S(=O)(=O)N5CCCCC5)cn4)CC3)c2cc1OCCOC`, the growth is 87% in test [1]; 105% in test [2]; 105% in test [3]; 109% in test [4]; 78.7% in test [5]; 100% in test [6]. Also, the growth in test [7] is 99.3%; in test [8] it was 97.6%.
